The text below walks through data of PubChem BioAssay.

The nature of assay [1]: inhibitors of TNFa-induced NFkB p65 translocation, primary screen, imaging, HUVEC, MLSMR starter and 10KST1 sets (AID 438;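 active = inhibition above 20% together with a positive visual image hit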;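 also: compound added about 3h40 before a 20 min TNFalpha stimulation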;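 as to inhibition: signal is the nuclear over cytoplasmic p65 intensity ratio per well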). As to conditions: HUVEC TNFa-induced p65 nuclear translocation; cell count: measured here: nuclei count (cytotoxicity indicator), at 2.08 µM; inhibition: at 2 µM, stronger effect = higher value, 0% TNFa-plus-vehicle, 100% no-TNFa wells.
A short description of assay [2]: reduction of polyQ htt aggregates in cells – imaging, exon1htt(103Q)mCFP cells, high-content imaging, primary screen (AID 483;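 active = visual image review flags a hit and inhibition of aggregation exceeds 20%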;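 also: compound exposure lasted 3 days before fixation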;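 as to nuclei count: percent of the per-plate median nuclei count of sample wells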). As to conditions: exon1htt(103Q)mCFP cell line, aggregate imaging, at 2 µM; inhibition of aggregation: stronger effect = higher value; nuclei count: measured here: cell count, toxicity.
Assay [3] is described as follows: endothelial E-selectin expression blockers – imaging, HUVEC, immunofluorescence, MLSMR starter and 10KST1 sets, primary screen (AID 487;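 active = visually confirmed hit in the image check and inhibition above 20%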;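 as to inhibition: signal is fraction of cell area covered by stained E-selectin grains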;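 as to nuclei count: 100% = median nuclei count of all wells on the same plate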). As to conditions: HUVEC TNFalpha-induced E-selectin immunofluorescence imaging, at 2 µM; inhibition: stronger effect = higher value; nuclei count: measured here: cell number, toxicity.
The target of assay [4] is Voltage-gated potassium channel subunit beta-2 (Rattus norvegicus) (UniProt P62483). Put plainly: inhibitors of rat Kvbeta2 reductase activity – biochemical, NADPH fluorescence, primary screen (AID 622;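 active = fluorescence slope higher than the sample average by over 3 SD, cut at about -0.22 in these data, passing the limit was not always enough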;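 also: slope of raw intensity against log time taken from 70 to 1610 s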). The following applies: recombinant KvBeta, 4-cyanobenzaldehyde reduction, at 10 µM, stronger effect = higher value.
Chain of Voltage-gated potassium channel subunit beta-2 (Rattus norvegicus) (P62483 whole entry, looked up): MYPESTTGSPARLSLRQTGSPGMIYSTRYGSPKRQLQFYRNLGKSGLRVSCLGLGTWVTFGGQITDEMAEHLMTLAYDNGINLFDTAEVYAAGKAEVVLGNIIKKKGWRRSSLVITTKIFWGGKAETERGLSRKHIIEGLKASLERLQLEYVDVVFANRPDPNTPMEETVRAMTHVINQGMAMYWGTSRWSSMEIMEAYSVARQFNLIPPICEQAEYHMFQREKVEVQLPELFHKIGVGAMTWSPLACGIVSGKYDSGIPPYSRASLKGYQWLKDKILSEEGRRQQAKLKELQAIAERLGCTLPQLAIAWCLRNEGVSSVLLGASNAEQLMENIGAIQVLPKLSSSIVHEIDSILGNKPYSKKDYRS
Assay [5] shares this target. Put plainly: enhancers of rat Kvbeta2 NADPH turnover – biochemical, NADPH fluorescence, primary screen (AID 623;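 active = NADPH fluorescence slope more negative than the mean of all samples by about 3 SD, 99.7% confidence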;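 also: fluorescence intensity change per second fitted from 20 to 320 s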). The following applies: Recombinant KvBeta, NADPH fluorescence decrease slope, 10 min; at 10 µM; stronger effect = lower value.
Assay [6] addresses Alpha-2C adrenergic receptor (Homo sapiens) (UniProt P18825). Put plainly: compounds altering alpha2C-coupled GIRK flux – cell-based, HEK293 alpha2C/GIRK1/2, thallium flux, primary screen (AID 624).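 Also: slope of fluorescence ratio to pre-addition baseline per second over 15 to 24 s.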 The following applies: thallium flux BTC fluorescence, at 10 µM, actives lie on both sides.
A short description of assay [7]: blockers of RIG-like receptor reporter activation – cell-based, Sendai virus stimulus, luciferase, 10K MLSCN set, TLR/RLR signaling modifier project, primary screen (AID 602276;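 active = inhibition at or above 50% at 10 µM; inactive = inhibition below 50%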;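 also: firefly luciferase from ISG56 promoter only with Renilla not read in this screen; 0% = Sendai virus plus DMSO and 100% = medium plus DMSO without virus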). As to conditions: HEK293 RL24 IRF3 luciferase reporter, at 10 µM, stronger effect = higher value.
Assay [8] can be described thus: TLR3 IRF3 reporter activation blockers – cell-based, poly I:C stimulus, luciferase, 10K MLSCN set, primary screen (AID 602277;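 active = inhibition of the reporter signal at or above 50%; inactive = inhibition below 50%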). As to conditions: HEK293-TLR3 RL24 IRF3 luciferase reporter, at 10 µM, stronger effect = higher value.

The source made the active and inactive calls.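 The calls were made as follows, unless noted: active = fluorescence slope after compound addition differing from the mean of all screened samples at 99.7% confidence, in either direction; inactive = the rest.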

Chain of Alpha-2C adrenergic receptor (Homo sapiens) (P18825 whole entry, looked up): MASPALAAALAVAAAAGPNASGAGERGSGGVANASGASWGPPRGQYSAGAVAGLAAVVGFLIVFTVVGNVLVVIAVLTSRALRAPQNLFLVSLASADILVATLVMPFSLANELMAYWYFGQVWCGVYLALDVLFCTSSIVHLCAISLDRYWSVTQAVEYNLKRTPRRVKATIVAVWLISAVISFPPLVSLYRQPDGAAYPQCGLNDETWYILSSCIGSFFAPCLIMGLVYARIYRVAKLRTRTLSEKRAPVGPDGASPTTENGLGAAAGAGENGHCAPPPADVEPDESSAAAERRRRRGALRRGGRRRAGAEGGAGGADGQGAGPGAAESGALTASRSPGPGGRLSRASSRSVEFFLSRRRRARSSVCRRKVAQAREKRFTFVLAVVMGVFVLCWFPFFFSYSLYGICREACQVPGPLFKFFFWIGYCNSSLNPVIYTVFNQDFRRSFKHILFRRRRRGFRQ

`CCOC(=O)N1CCN(C(=O)c2ccc(CS(=O)(=O)c3c(Cl)cccc3Cl)o2)CC1`: the cell count in assay [1] was 512. Moreover, the inhibition in assay [1] is -5% (inactive); in assay [3], -97.8% (inactive); in assay [7], -2.6% (inactive); in assay [8], 21.2% (inactive). The inhibition of aggregation in assay [2] is 2.1% (inactive). Also, the nuclei count worked out at 102% in assay [2] and 116% in assay [3]. The fluorescence slope in assay [4] is -0.419 (inactive). Also, in assay [5], the NADPH fluorescence slope is -6.8e-05 (inactive). Also, in assay [6], the slope was 0.00631 (inactive).
As for `Cc1ccc2cc3cc(C(=O)N4CC(C)CC(C)C4)oc3nc2c1` (centres undefined), the cell count in assay [1] amounted to 654. Moreover, the inhibition is -3.9% (inactive) in assay [1], -77% (inactive) in assay [3], 2.56% (inactive) in assay [7] and -64.4% (inactive) in assay [8]. Further, the inhibition of aggregation in assay [2] is 14.3% (inactive). Further, the nuclei count in assay [2] came to 86.4%; in assay [3], 110%. Further, the fluorescence slope in assay [4] was -0.597 (inactive). For the same compound, the NADPH fluorescence slope in assay [5] was 7.7e-06 (inactive). Further, the slope in assay [6] was 0.00635 (inactive).
`O=C1CCCc2nc(N3CCCCC3)sc21`: in assay [1], the cell count worked out at 629. The inhibition in assay [1] is -15.2% (inactive); in assay [3], -13.1% (inactive); in assay [7], -57.2% (inactive); in assay [8], -85.2% (inactive). Besides, the inhibition of aggregation in assay [2] was -20.4% (inactive). The results for the nuclei count in assay [2] and in assay [3] were 108% and 86.9%, respectively. In addition, the fluorescence slope in assay [4] is -0.424 (inactive). The NADPH fluorescence slope in assay [5] was -4.5e-05 (inactive). Moreover, the slope in assay [6] is 0.00423 (inactive).
On to `Cn1c(SCC(=O)N2CCOCC2)nnc1-c1cnccn1`, for which the cell count in assay [1] amounted to 656. For the same compound, the inhibition in assay [1] is 1% (inactive); in assay [3] it was -36.3% (inactive); in assay [7], 3.04% (inactive); in assay [8] it was 21.7% (inactive). Moreover, the inhibition of aggregation in assay [2] was -11.1% (inactive). Further, the nuclei count in assay [2] turned out to be 122%; in assay [3], 114%. In addition, the fluorescence slope in assay [4] is -0.396 (inactive). In assay [5], the NADPH fluorescence slope was 8e-06 (inactive). Further, in assay [6], the slope is 0.00449 (inactive).
In the case of `Cn1c(=O)n(CC(=O)OCc2ccccc2)c(=O)c2c1nc1n2CCCN1C1CCCCC1`, the cell count in assay [1] was 376. The inhibition is 3.2% (inactive) in assay [1], 25.3% (inactive) in assay [3], -2.49% (inactive) in assay [7] and 17.2% (inactive) in assay [8]. Further, in assay [2], the inhibition of aggregation was 0.2% (inactive). The nuclei count in assay [2] is 82.9%; in assay [3], 92%. For the same compound, in assay [4], the fluorescence slope was -0.479 (inactive). For the same compound, the NADPH fluorescence slope in assay [5] is -1.8e-05 (inactive). Also, the slope in assay [6] is 0.00618 (inactive).
With `CCN1CCN(C(=O)c2oc(=O)c3ccccc3c2-c2ccc(C)cc2)CC1`, the cell count in assay [1] was determined as 805. Besides, the inhibition in assay [1] is -15.2% (inactive); in assay [3], -58.3% (inactive); in assay [7] it was 10.4% (inactive); in assay [8], 27.7% (inactive). Moreover, in assay [2], the inhibition of aggregation was 8.7% (inactive). Moreover, the nuclei count in assay [2] was 94.3%; in assay [3] it was 121%. Also, the fluorescence slope in assay [4] was -0.49 (inactive). The NADPH fluorescence slope in assay [5] is -4.9e-05 (inactive). In addition, in assay [6], the slope is 0.00617 (inactive).
`COc1cccc(-c2nc3n(n2)C(c2cccs2)C(C(=O)Nc2cccnc2)=C(C)N3)c1` (centres undefined): the cell count in assay [1] is 735. Further, the inhibition in assay [1] was -20.1% (inactive); in assay [3] it was -65.8% (inactive); in assay [7], 22.3% (inactive); in assay [8], 32.8% (inactive). For the same compound, the inhibition of aggregation in assay [2] was 30.4% (inactive). Besides, the nuclei count in assay [2] worked out at 111%; in assay [3] it was 113%. For the same compound, the fluorescence slope in assay [4] was -0.365 (inactive). For the same compound, the NADPH fluorescence slope in assay [5] is 1.9e-05 (inactive). Also, the slope in assay [6] was 0.00588 (inactive).
As for `CC(C)N1C(=O)C2C(C(=O)NC3CCCCC3)C3C=CC2(O3)C1C(=O)NC1CCCC1` (centres undefined), the cell count in assay [1] was 371. Moreover, the inhibition in assay [1] is 4.3% (inactive); in assay [3], -58.1% (inactive); in assay [7], 8.4% (inactive); in assay [8] it was 18.1% (inactive). In addition, the inhibition of aggregation in assay [2] is 23% (inactive). Besides, the nuclei count in assay [2] and in assay [3] was 101% in each case. For the same compound, the fluorescence slope in assay [4] is -0.366 (inactive). The NADPH fluorescence slope in assay [5] was 3.1e-05 (inactive). The slope in assay [6] is 0.00675 (inactive).
Take `O=C(Nc1ccc(CN2CCOCC2)cc1)c1cc2ccccn2n1`: in assay [1], the cell count amounted to 579. For the same compound, the inhibition in assay [1] was 0% (inactive); in assay [3] it was 8.4% (inactive); in assay [7] it was 45.9% (inactive); in assay [8], 12% (inactive). In assay [2], the inhibition of aggregation was -6.8% (inactive). Moreover, the nuclei count was found to be 99.9% in assay [2] and 108% in assay [3]. Further, the fluorescence slope in assay [4] is -0.596 (inactive). The NADPH fluorescence slope in assay [5] was -1.7e-05 (inactive). The slope in assay [6] is 0.00566 (inactive).
For the compound `O=C(CCN1C(=O)COc2ccccc21)NCCCN1CCN(c2ccccc2F)CC1`, the cell count in assay [1] stood at 660. Moreover, the inhibition in assay [1] was -7.1% (inactive); in assay [3] it was -82.2% (inactive); in assay [7], 11.7% (inactive); in assay [8] it was 15% (inactive). In assay [2], the inhibition of aggregation was -1.6% (inactive). Moreover, the nuclei count came out at 73.9% in assay [2] and 93.3% in assay [3]. Besides, in assay [4], the fluorescence slope is -0.425 (inactive). Moreover, the NADPH fluorescence slope in assay [5] was -2.7e-05 (inactive). For the same compound, in assay [6], the slope was 0.004 (inactive).
As to `COc1cc2[nH]c(=O)c(C(=O)NCCCN3CCCCC3)c(O)c2cc1OC`, the cell count in assay [1] is 637. Also, the inhibition in assay [1] was -24.5% (inactive); in assay [3], 15.9% (inactive); in assay [7] it was -5.59% (inactive); in assay [8], -9.38% (inactive). In assay [2], the inhibition of aggregation is 6.2% (inactive). The nuclei count came out at 98.3% in assay [2] and 108% in assay [3]. Also, in assay [4], the fluorescence slope is -0.583 (inactive). The NADPH fluorescence slope in assay [5] is -5.3e-05 (inactive). The slope in assay [6] is 0.00574 (inactive).
`COCC(=O)Nc1c(C(=O)Nc2ccccc2OC)oc2ccccc12`: the cell count in assay [1] came out at 602. The inhibition in assay [1] was -5.9% (inactive); in assay [3], 2.5% (inactive); in assay [7] it was -4.76% (inactive); in assay [8], 11.5% (inactive). Moreover, in assay [2], the inhibition of aggregation is 11.9% (inactive). In addition, the nuclei count in assay [2] came out at 99.1%; in assay [3], 60.9%. Also, the fluorescence slope in assay [4] is -0.318 (inactive). Also, the NADPH fluorescence slope in assay [5] is 1.2e-05 (inactive). Besides, the slope in assay [6] was 0.00625 (inactive).
For the compound `CCOC(=O)Nc1cc(OC)c(OC)cc1Cc1nccc2cc(OC)c(OC)cc12`, the cell count in assay [1] was 444. Also, the inhibition in assay [1] is -1.8% (inactive); in assay [3] it was -20.1% (inactive); in assay [7], -7.98% (inactive); in assay [8], 5.89% (inactive). Besides, the inhibition of aggregation in assay [2] was -1.2% (inactive). Further, the nuclei count in assay [2] was found to be 111%; in assay [3] it was 173%. For the same compound, the fluorescence slope in assay [4] is -0.532 (inactive). Also, the NADPH fluorescence slope in assay [5] was 4.5e-06 (inactive). The slope in assay [6] is 0.00447 (inactive).
On to `O=C(O)C1CCCN(S(=O)(=O)c2ccc(Cl)s2)C1` (centres undefined), for which, in assay [1], the cell count came out at 609. Further, the inhibition in assay [1] is -7.1% (inactive); in assay [3] it was -43.3% (inactive); in assay [7], 10.1% (inactive); in assay [8] it was 33.8% (inactive). For the same compound, the inhibition of aggregation in assay [2] is 13.3% (inactive). Moreover, the nuclei count in assay [2] was 88.8%; in assay [3], 116%. The fluorescence slope in assay [4] was -0.558 (inactive). For the same compound, the NADPH fluorescence slope in assay [5] was -2.9e-05 (inactive). The slope in assay [6] was 0.00655 (inactive).

As a reminder, the inhibition is the change of the read-out against control, counted positive when it falls.
